Our source for the growth values is PubChem BioAssay (NCI).

The panel holds about 83,000 compounds, 20% with a hit somewhere; the sample as a whole holds those more often.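 Each cell line was grown in a 96-well plate and treated with one concentration of compound for 48 hours. Values below 10 were considered active.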 The source made the active and inactive calls.

Common to all, as to test: NCI-60 one-dose screen, 48 h (100 = growth as untreated, 0 = no growth, -100 = all killed)
Experiment [1] has as its system DU-145 prostate. Particulars: 10 µM unless noted.
The subject of experiment [2] is K-562 leukemia. Particulars: 10 µM unless noted.
For experiment [3], the system named is MALME-3M melanoma. Particulars: 10 µM unless noted.
For experiment [4], the system named is MDA-MB-231 breast. The note with it: 10 µM unless noted.
Experiment [5] concerns SF-268 CNS. The note with it: 10 µM unless noted.
Experiment [6] has as its system SF-295 CNS. Particulars: 10 µM unless noted.
For experiment [7], the system named is SF-539 CNS. The note with it: 10 µM unless noted.
Experiment [8] has as its system M14 melanoma. The note with it: 10 µM unless noted.
Experiment [9] relates to RXF 393 renal. The note with it: 10 µM unless noted.
Experiment [10] concerns UACC-257 melanoma. The note with it: 10 µM.

For `COc1cc(C2C3=C(COC3=O)Nc3c2ccc2c3CCCC2)cc2c1OCO2` (configuration not stated), the growth in experiment [1] is -24.7% (active); in experiment [2] it was 12.7% (inactive); in experiment [3] it was 92.1% (inactive); in experiment [4], 6.67% (active); in experiment [5], 8.63% (active); in experiment [6], 13.3% (inactive). In addition, the growth was 4.95% (active) in [7] and 13.3% (inactive) in [8].
In the case of `O=S(=O)(NCCCNc1nccc(-c2c(-c3ccc(F)c(O)c3)nc3sccn23)n1)c1ccc(Cl)cc1`, the growth in experiment [1] was 87.4% (inactive); in experiment [2], 44.2% (inactive); in experiment [3], 2.69% (active); in experiment [4] it was 66.4% (inactive); in experiment [5], 82.8% (inactive); in experiment [6], 106% (inactive). Besides, the values for the growth in [7] and in experiment [8] were 103% (inactive) and 18.1% (inactive), respectively.
On to `O=C(Nc1ccccc1)OCC1OCOC(COC(=O)Nc2ccccc2)C1OC(=O)Nc1ccccc1` (configuration not stated), for which the growth was 43.7% (inactive) in experiment [1]; 57.9% (inactive) in experiment [2]; 72.2% (inactive) in [3]; 37% (inactive) in experiment [9]; 39.8% (inactive) in experiment [5]; 90.5% (inactive) in experiment [6]. For the same compound, the growth is 72.4% (inactive) in experiment [7], 102% (inactive) in experiment [10] and 16.2% (inactive) in experiment [8].
`CCCn1c(=S)sc2c(Cl)nc(C)nc21`: the growth in [1] was 124% (inactive); in [2], 103% (inactive); in experiment [3], 104% (inactive); in [4] it was 89.1% (inactive); in experiment [5] it was 98.5% (inactive); in experiment [6], 101% (inactive). Further, the results for the growth in experiment [7] and in experiment [8] were 93.3% (inactive) and 101% (inactive), respectively.
Turning to `Cc1oc2nc[nH]c(=O)c2c1C(=O)/C=C/c1ccc(Cl)cc1`, the growth in [1] is 6.76% (active); in experiment [2] it was -63.2% (active); in [3], 71% (inactive); in experiment [4] it was 22.3% (inactive); in experiment [5], 50.1% (inactive); in [6], 77% (inactive). For the same compound, the growth is 14.5% (inactive) in experiment [7] and 82.3% (inactive) in experiment [8].
With `CCN1C(=O)N(CC)C2C1NN=c1s/c(=C\c3cccc(F)c3)c(=O)n12` (configuration not stated), the growth is 5.59% (active) in experiment [1]; 8.99% (active) in experiment [2]; 48.7% (inactive) in [3]; 25.8% (inactive) in experiment [4]; 58.3% (inactive) in experiment [5]; 9.94% (active) in [6]. Besides, the figures for the growth in experiment [7] and in experiment [8] were -9.53% (active) and 47.6% (inactive), respectively.
With `NC(=O)c1c(NC(=O)c2ccc3c(c2)OCO3)sc2c1CCC(=O)C2`, the growth was 40% (inactive) in experiment [1]; 1.31% (active) in experiment [2]; -44% (active) in experiment [3]; -20.5% (active) in experiment [4]; 21.5% (inactive) in [5]; -4.12% (active) in experiment [6]. Moreover, the results for the growth in experiment [7] and in [8] were -55.5% (active) and 16.7% (inactive), respectively.
Consider `CSc1nc(-c2cc3ccccc3o2)cc(-c2ccc(Cl)cc2)c1C#N`, for which the growth in [1] was 68.5% (inactive); in [2], 63.4% (inactive); in experiment [3], 89.3% (inactive); in experiment [4], 27.8% (inactive); in experiment [5], 51.7% (inactive); in experiment [6], 9.92% (active). In addition, the growth in [7] is -7.47% (active); in experiment [8], 67.6% (inactive).
With `CCN1C(=O)N(CC)C2C1NN=c1s/c(=C3\C(=O)N(C4CCCC4)c4ccccc43)c(=O)n12` (configuration not stated), the growth in experiment [1] is 7.65% (active); in experiment [2] it was 4.67% (active); in experiment [3], 57.4% (inactive); in [4], 19.7% (inactive); in experiment [5], 43.4% (inactive); in experiment [6], -6.11% (active). The figures for the growth in [7] and in [8] were -39.3% (active) and 2.66% (active), respectively.
`Oc1ccc(N=Cc2ccccc2)cc1`: the growth was 89.5% (inactive) in experiment [1]; 32.6% (inactive) in experiment [2]; 83.5% (inactive) in [3]; 114% (inactive) in experiment [9]; 95.9% (inactive) in [5]; 112% (inactive) in experiment [6]. In addition, the values for the growth in experiment [7], in experiment [10] and in experiment [8] were 94.9% (inactive), 106% (inactive) and 91.5% (inactive), respectively.
`Clc1nc(Cl)c2ncn(C/C=C/Cn3cnc4c(Cl)nc(Cl)nc43)c2n1`: the growth in [1] was 44.2% (inactive); in experiment [2], 17.4% (inactive); in [3], 111% (inactive); in [4], 96.4% (inactive); in experiment [5] it was 62.3% (inactive); in [6] it was 60.4% (inactive). Further, the growth in [7] was 46.8% (inactive); in [8], 101% (inactive).
Consider `CCC(=O)Nc1ccccc1C#C/C=C\C#Cc1ccccc1SC`, for which the growth in [1] is 77.3% (inactive); in [2], 56% (inactive); in [3] it was 76.8% (inactive); in experiment [4], 47.9% (inactive); in experiment [5] it was 63.9% (inactive); in experiment [6], 59.8% (inactive). Besides, the results for the growth in [7] and in [8] were 60.1% (inactive) and 59.9% (inactive), respectively.
On to `COc1ccc(/C=C2\Oc3cc(OCCN4CCCC4)ccc3C2=O)c(OC)c1`, for which the growth in [1] is 90.8% (inactive); in experiment [2], 2.26% (active); in [3], 102% (inactive); in experiment [4] it was 88.7% (inactive); in experiment [5] it was 95.1% (inactive); in experiment [6] it was 100% (inactive). The growth in [7] was 87.4% (inactive); in experiment [8] it was 98.9% (inactive).
For `c1cncc(CNc2ccccc2-c2nnc(Nc3ccc4c(c3)OCCO4)o2)c1`, the growth in experiment [1] is -5.96% (active); in [2], 14.2% (inactive); in experiment [3], 80.2% (inactive); in [4], 26.4% (inactive); in [5], 18.7% (inactive); in [6] it was 12.2% (inactive). Moreover, the growth was 4.68% (active) in [7] and 12.7% (inactive) in [8].
For `Cc1cc(Cl)ccc1OC(C)C(=O)Nc1nnc(C2CC2)s1` (configuration not stated), the growth in [1] is 102% (inactive); in [2], 120% (inactive); in experiment [3], 119% (inactive); in experiment [4] it was 95.1% (inactive); in experiment [5], 111% (inactive); in experiment [6], 89% (inactive). In addition, the growth is 101% (inactive) in [7] and 113% (inactive) in experiment [8].
